# Measured values: PubChem BioAssay AID588342 (National Center for Advancing Translational Sciences (NCATS), 2011)
# In all, about 360,000 compounds went through this assay and about 25,000 (6.9%) were called active. Another 9% or so got no clear call; they are omitted. The sample holds actives, similar compounds and a random draw of the others, so the mix is not that of the screen. Unmarked numbers belong to inactive results. Calls follow the shape of the dose curve; as a rule, active = well fitted inhibition curve with a large enough effect; inconclusive = small, poorly fitted or top-dose-only effect; inactive = flat fitted curve, though single readings scatter.
# Target: Luciferin 4-monooxygenase (Photinus pyralis) (UniProt P08659)
# Sequence (P08659 whole entry, looked up): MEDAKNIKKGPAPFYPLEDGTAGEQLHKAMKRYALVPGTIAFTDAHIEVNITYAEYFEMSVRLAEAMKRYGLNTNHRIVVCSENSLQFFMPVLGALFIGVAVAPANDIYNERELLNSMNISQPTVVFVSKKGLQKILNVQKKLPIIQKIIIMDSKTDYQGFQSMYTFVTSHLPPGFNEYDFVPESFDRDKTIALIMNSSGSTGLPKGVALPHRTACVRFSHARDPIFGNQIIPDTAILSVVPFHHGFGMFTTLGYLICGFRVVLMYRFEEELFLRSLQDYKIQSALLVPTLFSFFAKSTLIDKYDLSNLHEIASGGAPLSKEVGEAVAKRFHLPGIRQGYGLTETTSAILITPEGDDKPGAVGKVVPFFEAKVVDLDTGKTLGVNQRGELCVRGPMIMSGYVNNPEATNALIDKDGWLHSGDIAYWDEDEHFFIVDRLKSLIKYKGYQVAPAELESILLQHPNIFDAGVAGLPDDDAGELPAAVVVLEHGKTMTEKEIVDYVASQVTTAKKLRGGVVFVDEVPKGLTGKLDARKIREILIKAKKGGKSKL
# Experiment: qHTS profiling assay for firefly luciferase inhibitor/activator using purifed enzyme and Km concentrations of substrates (counterscreen for miR-21 project); also: nearly all actives have a fitted effect of over 55% in size;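 as to activity change, negative = inhibition: plate controls were vehicle for no effect and reference inhibitor for full effect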
# Details: purified FLuc, luminescence inhibition; series mostly up to 57.5 µM; activity change, negative = inhibition: at the top concentration
# How it was run: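 Purified P. pyralis luciferase (10nM final) with 10uM D-luciferin and 10uM ATP (Km levels) in 50mM Tris acetate pH 7.5, 10mM Mg acetate, 0.01% Tween-20, 0.05% BSA; qHTS 6-point titration, ~60 µM downward; luminescence read.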
# Potency is read from the fitted curve at half-maximal effect.
Compound,"activity change, negative = inhibition [%]",Potency
COc1ccc(-c2c(C)c3ccc(O)c(CN4CCN(C)CC4)c3oc2=O)cc1OC,-5.07,–
COc1ccc(Br)cc1C1CC(=O)Nc2c1c(C)nn2-c1nc(C)cc(C)n1 (stereo not drawn),-8.06,–
CCOC(=O)c1nn(-c2cccc(C)c2)cc1C(=O)c1ccccc1,–,9.53 µM (active)
Cc1ccccc1NC(=O)NCc1ccco1,-3.59,–
COc1ccc(C(=O)CCC(=O)Nc2ccc(Cl)cc2)cc1,2.82,–
COc1ccc2c(c1)CCc1c(C(=O)N3CCCC3)noc1-2,–,12 µM (active)
O=C(NC(=S)NC1CCCCC1)c1ccc(Cl)cc1,-18.8,–
CCC(=O)N1c2ccccc2CC1C(=O)N1CCN(c2cccc(OC)c2)CC1 (stereo not drawn),1.83,–
CCOC(=O)c1c(-c2ccc(OC)cc2)oc2ccc(OCc3ccc(C(=O)OC)cc3)cc12,3.13,–
COc1ccccc1C1C(C(=O)N2CCCCC2)=C(C)Nc2nc3ccccc3n21 (stereo not drawn),1.67,–
O=C(c1ccc(F)cc1)n1c(=S)nc2ccccn21,–,0.269 µM (active)
CCn1c(C(=O)Nc2cc(Cl)ccc2C)cc2sc(Cl)cc21,14.4,–
O=C(CNC(=O)c1ccccc1F)c1ccc(Br)cc1,–,2.69 µM (active)
CCN(CC)S(=O)(=O)c1ccc2[nH]c(=O)cc(C(=O)N(C)C3CCS(=O)(=O)C3)c2c1 (stereo not drawn),3.37,–
c1ccc2c(c1)OCCOCCOCCO2,0.575,–
COCCNC(=S)N1CCC(NC(=O)C23CC4CC(CC(C4)C2)C3)CC1,-0.263,–
CCN1CCC(N(Cc2ccc(F)cc2)C(=O)Nc2cc(C)ccc2C)CC1,-1.66,–
Cc1nc2ccc(S(=O)(=O)NC(C(=O)NCc3ccccc3Cl)C(C)C)cc2s1 (stereo not drawn),-1.2,–
CCCCCn1c(CCCNC(=O)c2ccccc2OC)nc2ccccc21,4.7,–
CCOC(=O)N1CCC(NC(=O)c2ccc3nc(N4CCOCC4)sc3c2)CC1,-1.13,–
CCOc1cc(CNC(=O)c2sc3ncnc(N(C)C4CCCCC4)c3c2C)ccc1OC,-12.1,–
Cc1noc2ncnc(NCc3ccccc3Cl)c12,-5.3,–
CN(C)CCCN(C(=O)c1ccc(S(=O)(=O)N2CCCc3ccccc32)cc1)c1nc2ccc(F)cc2s1,1.08,–
COc1ccc(CNC(=O)CC2Oc3ccc(C)cc3NC2=O)cc1 (stereo not drawn),-0.891,–
Cc1nc2cc(NCc3cccs3)ccc2n1C,–,15.1 µM (active)
FC(F)(F)c1cccc(NC(=S)Nc2cccc(Cl)c2)c1,1.4,–
Cc1cc(OC(=O)c2ccccc2)c([N+](=O)[O-])c(=O)[nH]1,-7.98,–

Compound,"activity change, negative = inhibition [%]",Potency
CCC(CC)c1nnc(NC(=O)/C=C/c2ccco2)s1,2.36,–
CN(C)c1nc(=Nc2cccc(Cl)c2)ss1,–,3.38 µM (active)
COc1ccc(Cl)cc1NC(=O)CN(C)C(=O)CNC(=O)C12CC3CC(CC(C3)C1)C2,-0.933,–
CCOc1ccc(S(=O)(=O)Nc2nc3cc(OC)ccc3s2)cc1,2.11,–
CCOC(=O)c1ccc(-c2ccc(/C=C(\C#N)C(=O)Nc3ccc(C)cc3)o2)cc1,-3.16,–
CCN(C(=O)CSc1ncnc2sccc12)c1c(N)n(Cc2ccccc2)c(=O)[nH]c1=O,6.9,–
O=C(O)c1ccc(N=NN2CCOCC2)cc1,1.54,–
Cc1cccc(C)c1NC(=O)COC(=O)c1ccccc1O,-0.453,–
Cc1cc(C)c(NC(=O)c2oc3ccccc3c2COc2ccccc2)c(C)c1,0.145,–
COc1cc2ccccc2cc1C(=O)N(CCN(C)C)c1nc2c(F)cccc2s1,-0.155,–
O=C(CSc1ccc(-c2ccccc2)nn1)NCC1CCCO1 (stereo not drawn),-9.68,–
Cc1ccccc1NC(=O)CN1C(=O)C(C)(C)c2ccccc21,-0.294,–
CCOc1ccc(-c2ccc(SCC(=O)N3CCOCC3)nn2)cc1,–,3.38 µM (active)
O=C(Nc1ccc(C(=O)N2CCCCC2)cc1)c1cccc([N+](=O)[O-])c1,-9.29,–
CCCc1cc(=O)oc2c(C)c(OCC(=O)NCc3ccccn3)ccc12,-0.539,–
O=C(N/N=C/c1ccc2c(c1)OCO2)C(=O)N1CCCC1,–,15.1 µM (active)
CC1Cc2cc(S(=O)(=O)CCC(=O)Nc3ccc(F)c(Cl)c3)ccc2N1C(=O)C1CC1 (stereo not drawn),-7.53,–
COc1ccc(CC(=O)Nc2nc(-c3ccc(F)c(F)c3)cs2)cc1OC,5.15,–
CCCN1CCN(CCCNC(=O)Cn2nc(CC)n3c(cc4occc43)c2=O)CC1,-5.38,–
COc1ccccc1CNC(=O)C1CCN(C(=O)[C@@H]2Cc3ccccc3CN2)CC1,-0.16,–
Cc1ccc2nc(NC(=O)c3nc(SCc4ccccc4F)ncc3Cl)sc2c1,1.12,–
c1ccc(CN2CCC(N=C3NN=C(c4ccc5c(c4)OCCO5)CS3)CC2)cc1,-19.4,–
CC(=O)c1cccc(Nc2ccc3cc(S(=O)(=O)N4CCC(C)CC4)ccc3n2)c1,0.763,–
COCCCNC(=O)c1ccc(CNS(=O)(=O)c2ccc(NC(C)=O)cc2)cc1,–,16.9 µM (active)
Nc1c(N(Cc2ccco2)C(=O)c2cccc(F)c2)c(=O)[nH]c(=O)n1Cc1ccccc1,2.26,–
CCN(CC(=O)Nc1ccc(NC(C)=O)cc1)C(=O)CSC(=S)N1CCCC1,-0.101,–
